Measured values taken from PubChem BioAssay (NCI).
Compounds without any hit were thinned out: in the full panel of roughly 83,000, 20% have a hit.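 48-hour exposure, single concentration, 96-well plates; percent growth endpoint where 0 means no net growth. Active: below 10.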 Active and inactive are the calls of the source.

Assays:
Test in all cases: NCI-60 one-dose screen, 48 h (100 = growth as untreated, 0 = no growth, -100 = all killed)
NCI-H23 lung = details: 10 µM unless noted
NCI-H226 lung = details: 10 µM unless noted
HOP-62 NSCLC = details: 10 µM unless noted
NCI-H460 lung = details: 10 µM unless noted
NCI-H522 lung = details: 10 µM unless noted
A549/ATCC NSCLC = details: 10 µM unless noted
786-0 renal = details: 10 µM unless noted
COLO 205 colon = details: 10 µM unless noted
DU-145 prostate = details: 10 µM unless noted
K-562 leukemia = details: 10 µM unless noted
MALME-3M melanoma = details: 10 µM unless noted
MDA-MB-231 breast = details: 10 µM unless noted
RXF 393 renal = details: 10 µM unless noted
SF-268 CNS = details: 10 µM unless noted
SF-295 CNS = details: 10 µM unless noted
SF-539 CNS = details: 10 µM unless noted
UACC-257 melanoma = details: 10 µM unless noted
M14 melanoma = details: 10 µM unless noted
NCI-H322M lung = details: 10 µM unless noted
HOP-92 NSCLC = details: 10 µM

Measured: growth

COc1cccc2cc(-c3cc4ccccc4[nH]3)/c(=N\NC(=O)c3ccc(Cl)cc3)oc12
inactive: NCI-H23 lung 44.6% | NCI-H226 lung 44% | HOP-62 NSCLC 31.3% | NCI-H460 lung 18.4% | NCI-H522 lung 18.7% | A549/ATCC NSCLC 39.8% | 786-0 renal 48.5% | COLO 205 colon 62.1% | DU-145 prostate 48.3% | K-562 leukemia 22.1% | MALME-3M melanoma 61.7% | MDA-MB-231 breast 41.3% | RXF 393 renal 45.9% | SF-268 CNS 32.9% | SF-295 CNS 43.2% | SF-539 CNS 33.1% | UACC-257 melanoma 17.4% | M14 melanoma 31.9%

CCNC(=O)N1CCc2cc(OC)c(OCCc3ccc(OC)cc3)cc2C1c1ccc(OC)cc1C (stereo unspecified)
active: NCI-H460 lung 1.22% | NCI-H522 lung -8.18% | 786-0 renal 9.54% | RXF 393 renal -12.7% | SF-539 CNS 6.35%
inactive: NCI-H23 lung 29% | NCI-H226 lung 33.5% | NCI-H322M lung 40.1% | A549/ATCC NSCLC 13.8% | COLO 205 colon 27.6% | DU-145 prostate 16.2% | K-562 leukemia 16.5% | MALME-3M melanoma 45.9% | MDA-MB-231 breast 19.7% | SF-268 CNS 34% | SF-295 CNS 10.6% | UACC-257 melanoma 50.5% | M14 melanoma 20%

CCCCCc1ccc(S(=O)(=O)Nc2cc(-c3csc(NC(=O)CN4CCN(C)CC4)n3)ccc2OC)cc1
active: NCI-H460 lung -61.5% | NCI-H522 lung -51.9% | 786-0 renal -75% | COLO 205 colon -57.6% | K-562 leukemia -27.9% | MALME-3M melanoma -84.6% | MDA-MB-231 breast -38.1% | SF-268 CNS -24.5% | SF-295 CNS -68.2% | SF-539 CNS -80.8% | UACC-257 melanoma -49.2%
inactive: NCI-H23 lung 49.8% | NCI-H226 lung 74.6% | HOP-62 NSCLC 60.3% | HOP-92 NSCLC 22.1% | A549/ATCC NSCLC 15.1% | DU-145 prostate 22.1%

NC(N)=Nc1ccc(Oc2cccc(NC(N)=Nc3ccc(I)cc3F)c2)cn1
active: HOP-92 NSCLC -3.49%
inactive: NCI-H23 lung 52.2% | NCI-H226 lung 84.3% | HOP-62 NSCLC 66.9% | NCI-H460 lung 40.6% | NCI-H522 lung 41.2% | A549/ATCC NSCLC 57.9% | 786-0 renal 80.8% | COLO 205 colon 39.7% | DU-145 prostate 88.3% | K-562 leukemia 46.1% | MALME-3M melanoma 75.5% | MDA-MB-231 breast 62.8% | SF-268 CNS 36.3% | SF-295 CNS 47.3% | SF-539 CNS 60.3% | UACC-257 melanoma 75.6%

Cc1cccc2c3c(sc12)C(c1ccc(F)cc1)C(C#N)=C(/N=C/c1ccc(Cl)cc1)O3 (stereo unspecified)
inactive: NCI-H23 lung 19.1% | NCI-H226 lung 29.9% | NCI-H322M lung 47.4% | A549/ATCC NSCLC 21.7% | 786-0 renal 25.6% | DU-145 prostate 20.8% | MALME-3M melanoma 63.5% | MDA-MB-231 breast 25.6% | SF-268 CNS 41.5% | UACC-257 melanoma 56.4%
active: NCI-H460 lung 5.27% | COLO 205 colon -49% | K-562 leukemia 7.18% | RXF 393 renal 2.24% | SF-295 CNS 3.61% | SF-539 CNS -13.1%
